Measurements reported in PubChem BioAssay (NCATS).
A number with no mark means an inactive call. Inconclusive results are not listed. Active and inactive are the calls of the source. Unless noted, the call rests on the fitted dose curve; in most records, active means well fitted curve in either direction with a large enough effect (not every such curve was filed as active); inconclusive means small, poorly fitted or top-dose-only effect, or another doubt; inactive means flat fitted curve, though single readings scatter.

Key:
[1] = AP1 Signaling Pathway (AID 357); conditions: ME-180 AP-1-bla reporter, EGF-induced, beta-lactamase ratio, 5 h; at 17.2 µM (top of the series) unless noted;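 further: ME-180 reporter cells stimulated with EGF at its EC50 level; on the % scale 0 is the no-effect control and ±100 the full control effect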
Method in brief: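 In this screen, ME-180 cells in Opti-MEM with 0.5% dialyzed FBS received EC50 EGF and compound titrations for 5 h. AP-1 reporter beta-lactamase was detected via CCF4 ratio, giving AC50 for positive and negative modulators.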

[2] = NFAT Signaling Pathway (AID 444); conditions: Jurkat NFAT-bla M1, carbachol, beta-lactamase ratio, 5 h; at 17.2 µM (top of the series) unless noted;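 further: carbachol stimulus at about its EC50 of 1 µM final; on the % scale 0 is the no-effect control and ±100 the full control effect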
Method in brief: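 Read-out: CCF4 FRET ratio (460 nm/530 nm) after 1 h RT dye loading, used for %activity and AC50 from titration series. Cells: Jurkat NFAT-β-lactamase/M1 line, treated with compound plus 1 uM carbachol for 5 h, 37 °C.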

[3] = Stat Signaling Pathway (AID 446); conditions: ME-180 (cervical carcinoma) SIE beta-lactamase reporter, IL-6 stimulated, 5 h; at 17.2 µM (top of the series) unless noted;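 further: ME-180 cervical cancer cells given 40 pM IL-6 alongside compound; SIE-controlled beta-lactamase reporter measured as 460/530 nm FRET emission ratio; on the % scale 0 is the no-effect control and ±100 the full control effect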
Method in brief: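 FRET read-out (405 nm excitation, 460/530 nm emission) of a beta-lactamase reporter under a STAT-inducible element in ME-180 cervical carcinoma cells. Cells with compound receive 40 pM IL-6 for 5 h. Values are normalised to AC90 stimulation and AC90 JAK-inhibitor controls.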

[4] = molecular target: Glucocorticoid receptor (Homo sapiens) (UniProt P04150); assay: GR-GFP Redistribution (AID 450;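 active means compounds whose dose series gives a full or clear partial fitted curve of increased nuclear translocation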; further: potency means the concentration at half of the fitted maximal effect)
Sequence of Glucocorticoid receptor (Homo sapiens) (P04150 whole entry, looked up): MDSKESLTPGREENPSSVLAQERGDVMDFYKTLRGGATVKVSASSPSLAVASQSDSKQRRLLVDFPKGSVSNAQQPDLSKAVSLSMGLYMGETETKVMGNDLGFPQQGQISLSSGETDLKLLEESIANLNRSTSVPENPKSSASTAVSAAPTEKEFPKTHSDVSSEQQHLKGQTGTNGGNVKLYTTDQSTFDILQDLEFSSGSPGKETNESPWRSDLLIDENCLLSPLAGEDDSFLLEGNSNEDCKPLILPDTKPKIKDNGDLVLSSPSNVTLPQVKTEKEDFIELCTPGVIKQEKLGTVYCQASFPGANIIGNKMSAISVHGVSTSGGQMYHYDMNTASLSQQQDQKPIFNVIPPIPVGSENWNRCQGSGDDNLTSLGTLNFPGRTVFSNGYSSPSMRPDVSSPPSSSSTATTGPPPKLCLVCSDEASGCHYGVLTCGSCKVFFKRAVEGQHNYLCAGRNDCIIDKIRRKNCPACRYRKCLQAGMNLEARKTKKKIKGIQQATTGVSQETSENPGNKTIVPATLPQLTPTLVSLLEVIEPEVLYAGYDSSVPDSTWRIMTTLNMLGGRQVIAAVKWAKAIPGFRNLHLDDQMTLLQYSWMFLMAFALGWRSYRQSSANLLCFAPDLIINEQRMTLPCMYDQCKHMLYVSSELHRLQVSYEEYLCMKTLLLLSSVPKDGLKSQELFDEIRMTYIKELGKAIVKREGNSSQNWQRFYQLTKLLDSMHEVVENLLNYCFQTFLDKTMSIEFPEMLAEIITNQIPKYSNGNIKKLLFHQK

Row | SMILES | activity change, negative = inhibition [1] | activity change, negative = inhibition [2] [%] | activity, negative = inhibition [3] [%] | Potency [4] [µM]
1 | CCOC(=O)CC(=O)CSc1nc2c(cc1C#N)CCCCC2 | 2.56% | 1.41 | -7.32 | > 20.6
2 | Cc1cc2ccccc2cc(C)c1=O | 9.45% | -28.3 | -25.4 | > 20.6
3 | COC(=O)Cn1cc(C(=O)OC)cc(Br)c1=O | 8.29% | 0.926 | -0.311 | > 20.6
4 | O=C(CSc1nnc(-c2ccccc2)c(-c2ccccc2)n1)N1CCOCC1 | -3.06% | 0.00472 | 8.97 | > 20.6
5 | C=CCN=C(NC#N)SCCc1ccccc1 | -4.76% | 7.9 | 5.61 | > 20.6
6 | C=CCn1c(C2CC(=O)N(c3ccc(C)cc3)C2)nc2ccccc21 (stereo not drawn) | -0.041% | 5.1 | 5.25 | > 20.6
7 | CCOc1ccc(Cc2nc(N)nc(N)n2)cc1 | -3.76% | 6.51 | 8.67 | > 20.6
8 | Cc1cc(=O)oc(C)c1C(=O)N[C@@H]1CCCCNC1=O | 9.85% | 9.68 | 9.42 | > 20.6
9 | CC1(C)Cc2c(c(-c3ccccc3)nc3[nH][nH]c(=O)c23)CO1 | -1.59% | -1.86 | 12.3 | > 20.6
10 | O=S1(=O)C[C@@H](N2CCOCC2)[C@H](N2CCOCC2)C1 | -10.3% | 6.36 | -4.63 | > 20.6
11 | O/N=C/c1ccc(OCC(O)COc2ccc(/C=N/O)cc2)cc1 | -15.3% | -1.17 | 4.46 | > 20.6
12 | Cc1ccc(N2CN=c3s/c(=C\c4cccnc4)c(=O)n3C2)cc1 | -7.29% | -22.3 | -5.47 | > 20.6
13 | CN(C)C=C1C(=O)c2ccccc2C1=O | 6.29% | 3.97 | 1.64 | > 20.6
14 | C=CCOc1ccc(/C(O)=C2/C(=O)C(=O)N(CCCN3CCOCC3)C2c2ccc(OC)cc2)cc1 (stereo not drawn) | -6.96% | 8.61 | -4.29 | > 20.6
15 | CCSc1nnc(NC(NC(=O)c2ccco2)(C(F)(F)F)C(F)(F)F)s1 | 15.1% | -7.65 | 3.98 | > 20.6
16 | Cc1c(C(=O)O)c(=S)sn1CCOc1ccccc1 | -0.1% | 10.4 | 5.37 | > 20.6
17 | CC(=O)c1c(C)c2c(n1CCN(C)C)CCCC2 | 123% [activator] (active) | -7.5 | 9.43 | > 20.6
18 | O=C1CCC(=O)N1CN(Cc1ccco1)CN1C(=O)CCC1=O | 7.15% | 5.38 | 0.484 | > 20.6
19 | COc1ccc(/C(O)=C2\C(=O)C(=O)N(CCN(C)C)C2c2cccc(OC)c2OC)cc1Cl (stereo not drawn) | -2.56% | 11.9 | 8.3 | > 20.6
20 | CCn1nc(NC(=O)c2ccco2)c2cc3ccccc3nc21 | -5.14% | 5.58 | -7.47 | > 20.6
21 | Cn1c(N)c(C#N)c2c(c1=S)CSC(C)(C)C2 | 1.02% | -25.2 | -2.98 | > 20.6
22 | CCOC(=O)c1c(C(F)(F)C(F)(F)C(F)(F)C(F)(F)F)n[nH]c1C | 4.08% | -9.51 | -8.59 | > 20.6
23 | C/C(=N\O)C1(C)N(O)C(C)(C)C(c2ccco2)=[N+]1[O-] (stereo not drawn) | 5.37% | 9.27 | 1.33 | > 20.6
24 | OCCOCCNc1ncnc2c1cnn2-c1ccccc1 | 7% | 1.59 | -1.47 | > 20.6
25 | O=S(=O)(NCc1cccnc1)c1cccc2nsnc12 | 6.05% | -11.1 | 4.09 | > 20.6
26 | Cc1nc(NS(=O)(=O)c2ccccc2)sc1NC(=O)OC(C)C | 3.92% | -1.13 | 3.96 | > 20.6

Row | SMILES | activity change, negative = inhibition [1] | activity change, negative = inhibition [2] [%] | activity, negative = inhibition [3] [%] | Potency [4] [µM]
27 | CC1(C)CN(O)CCN1O | 29.1% | 0.875 | 7.69 | > 20.6
28 | CCCC1C2C(=O)N(c3ccccc3OC)C(=O)C2ON1c1ccccc1 (stereo not drawn) | 1.4% | 4.89 | 0.927 | > 20.6
29 | Cc1c(/C(O)=C2\C(=O)C(=O)N(CCN(C)C)C2c2cccs2)cnn1-c1ccccc1 (stereo not drawn) | 6.26% | -10.6 | -3.53 | > 20.6
30 | CCCCOc1ccc(C(=O)NCC(=O)NCC(=O)OCC)cc1 | -0.159% | -7.6 | -5.03 | > 20.6
31 | c1coc(-c2nc3nc4ccccc4nc3n2-c2ccc3c(c2)OCCO3)c1 | -28.6% | 21.1 | -8.28 | > 20.6
32 | CN1CCC2(CC1)C1CN(C)CC=C1C(C#N)=C(N)C2(C#N)C#N (stereo not drawn) | 6.27% | 13.7 | 12.8 | > 20.6
33 | COC(=O)C(NC(=O)c1ccccc1)(Nc1nccs1)C(F)(F)F (stereo not drawn) | 6.27% | 2.67 | 5.62 | > 20.6
34 | COc1ccc(Cn2c(CCCO)nc3ccccc32)cc1OC | -8.44% | 3.22 | -4.44 | > 20.6
35 | COC(=O)c1cc(S(=O)(=O)N2CCOCC2)c(N2CCOCC2)cc1N1CCOCC1 | -1.61% | 5.16 | 5.81 | > 20.6
36 | O=C(NC1(C(F)(F)F)C(=O)Nc2c1c(=O)[nH]c(=O)n2-c1ccccc1)c1cccnc1 (stereo not drawn) | -3.2% | 8.45 | 3.92 | > 20.6
37 | S=c1[nH]nc(-c2ccco2)n1Cc1ccccc1 | 6.39% | 3.89 | 21.7 | > 20.6
38 | COC(=O)CN(c1nc(C)cc(OC)n1)S(=O)(=O)c1ccccc1 | -9.15% | -15.3 | 8.46 | > 20.6
39 | CSc1nc2sc3c(c2c2nnnn12)CCC3 | -5.46% | -14.8 | 9.44 | > 20.6
40 | CCN(CC)c1ncc(C)c(=O)[nH]1 | 16.3% | 2.65 | 7.65 | > 20.6
41 | Cc1cn2c(-c3ccncc3)nnc2s1 | -4.06% | 1.86 | -2.66 | > 20.6
42 | C=CCn1c(SCc2c(F)c(F)c(F)c(F)c2F)nc(O)cc1=O | 4.5% | 25.9 | -10.5 | > 20.6
43 | CC(C(=O)N(C)C)N(C#N)c1nc(N(C)C)nc(N(C)C)n1 (stereo not drawn) | 1.24% | 2.25 | -6.97 | > 20.6
44 | COc1ccc(OC)c(C(O)c2coc3ccc(O)c(CN4CCOCC4)c23)c1 (stereo not drawn) | 0.618% | -10.4 | -5.12 | > 20.6
45 | N#CCCn1cnc2c(=S)nc[nH]c21 | 16.8% | 11.2 | 11.6 | > 20.6
46 | N#Cc1ccc(-c2cccnc2)nc1SCC(=O)Nc1sc2c(c1C#N)CCC2 | -1.23% | -7.12 | -7.78 | > 20.6
47 | COc1cc(C(=O)Nc2ccc(O)cc2C(=O)O)ccc1OC(C)=O | -6.46% | 22.4 | 6.09 | > 20.6
48 | CCOC(=O)c1[nH]c2ccc(C)cc2c1N | -6% | -1.75 | -1.27 | > 20.6
49 | CCNc1sc(C(=O)c2cccs2)c(N)c1C#N | -8.55% | 20.9 | -7.29 | > 20.6
50 | CC(C)(C)c1ccc(O)c(N)c1 | 3.38% | -5.9 | 8.3 | > 20.6
51 | Cc1c(-c2cccs2)[n+](=O)c2c(n1[O-])CCCC2 | 14.7% | -0.25 | 6.22 | > 20.6
52 | CCN(CC)S(=O)(=O)c1cccc2c(N(C)C)cccc12 | -13.4% | -17.2 | 19 | > 20.6
